Legend:
Conditions in all cases: Compound Concentration (nM):1000
PRKG1 = test system: PRKG1
PRKG2 = test system: PRKG2
PRKR = test system: T1, PRKR
T1 construct: gene EIF2AK2

PRKX = test system: PRKX
PRP4 = test system: T2, PRP4
T2 construct: gene PRPF4B

PYK2 = test system: T3, PYK2
T3 construct: gene PTK2B

QSK = test system: T4, QSK
T4 construct: gene KIAA0999

RAF1 = test system: RAF1
RET(M918T) = test system: RET(M918T)
RET(V804L) = test system: RET(V804L)
RET(V804M) = test system: RET(V804M)
RET = test system: RET
RIOK1 = test system: RIOK1
RIOK2 = test system: RIOK2
RIOK3 = test system: RIOK3
RIPK1 = test system: RIPK1
RIPK2 = test system: RIPK2
RIPK4 = test system: RIPK4
RIPK5 = test system: T5, RIPK5
T5 construct: gene DSTYK

ROCK1 = test system: ROCK1
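Further: KINOMEscan scanMAX binding as percent activity remaining versus control; lower means stronger binding.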

SMILES	Percent Control (PRKG1)	Percent Control (PRKG2)	Percent Control (PRKR)	Percent Control (PRKX)	Percent Control (PRP4)	Percent Control (PYK2)	Percent Control (QSK)	Percent Control (RAF1)	Percent Control (RET(M918T))	Percent Control (RET(V804L))	Percent Control (RET(V804M))	Percent Control (RET)	Percent Control (RIOK1)	Percent Control (RIOK2)	Percent Control (RIOK3)	Percent Control (RIPK1)	Percent Control (RIPK2)	Percent Control (RIPK4)	Percent Control (RIPK5)	Percent Control (ROCK1)
C/C(Nc1ccc(S(N)(=O)=O)cc1)=C1/C(=O)Nc2ccccc21 [GW335962X]	90%	94%	63%	87%	100%	99%	97%	83%	92%	98%	100%	96%	82%	100%	69%	96%	83%	86%	48%	83%
CCS(=O)(=O)c1ccc(OC)c(Nc2ncc(-c3cccc(F)c3)o2)c1 [GW621970X]	100%	100%	76%	100%	100%	100%	99%	100%	52%	84%	100%	67%	94%	71%	100%	85%	57%	100%	100%	96%
COc1cc(C)c(N(C)C(=O)CN(C)C)cc1Nc1nc(Nc2cccc(F)c2C(N)=O)c2cc[nH]c2n1 [GSK2219385]	92%	82%	100%	95%	100%	81%	100%	100%	100%	100%	71%	87%	73%	74%	74%	95%	100%	74%	88%	100%
CC1=C(C(=O)Nc2ccc3[nH]ncc3c2)C(c2ccc(Cl)c(Cl)c2)CC(=O)N1 (stereo not shown) [GSK299115A]	45%	67%	79%	25%	74%	79%	92%	100%	74%	75%	89%	76%	99%	100%	86%	77%	72%	78%	99%	0%
COc1cc2ncnc(Nc3ccc4c(cnn4Cc4ccccc4)c3)c2cc1OC.Cl [GW282449A]	93%	100%	89%	100%	100%	100%	100%	100%	90%	100%	100%	75%	97%	88%	100%	100%	27%	100%	71%	94%
Cl.O=S1CCN(Cc2ccc(-c3ccc4ncnc(Nc5ccc(OCc6ccccc6)c(F)c5)c4c3)o2)CC1 [GW576924A]	100%	100%	86%	100%	100%	100%	100%	100%	100%	100%	100%	100%	93%	83%	100%	100%	43%	92%	87%	100%
Cl.O=C(Nc1ccc(Oc2ccc3[nH]c(NC(=O)c4ccccc4)nc3c2)cc1)Nc1cc(C(F)(F)F)ccc1F [GW709042A]	91%	88%	85%	100%	100%	100%	100%	27%	2.5%	3.6%	2.7%	0.6%	52%	100%	33%	62%	89%	100%	100%	95%
CCn1c(-c2nonc2N)nc2c(C#CC(C)(C)O)nc(OCCNC)cc21.Cl [GSK949675]	34%	0.5%	94%	7.9%	90%	100%	99%	100%	73%	88%	100%	96%	100%	91%	100%	100%	100%	100%	99%	57%
COc1ccccc1-c1cc(/C=C2\C(=O)Nc3ncc(Br)cc32)cc(Br)c1O [GW442130X]	100%	100%	90%	100%	96%	100%	100%	100%	100%	91%	100%	100%	100%	17%	100%	100%	100%	100%	100%	96%
NS(=O)(=O)c1ccc(N/N=C2\C(=O)Nc3ccc(-c4cnco4)cc32)cc1 [GW276655]	68%	57%	54%	100%	100%	79%	100%	100%	59%	60%	92%	82%	27%	69%	51%	76%	84%	87%	68%	8.8%
COc1cc(C=NNc2ncnc3c2cnn3-c2ccccc2)ccc1O [GW513184X]	100%	100%	76%	100%	100%	100%	100%	100%	18%	90%	100%	44%	32%	45%	16%	96%	50%	9.1%	90%	97%

Source: paper PMC7826789 (International Journal of Molecular Sciences, 2021)
